Measured values taken from ChEMBL document CHEMBL4513216, “Probing the Open Global Health Chemical Diversity Library for Multistage-Active Starting Points for Next-Generation Antimalarials” (ACS Infect Dis, 2020).
Among all 68,000 compounds or so, about 2,700 (4%) showed an effect of 50% or more. Many of the other results were omitted from the sample, so strong results are more common in it than they were.

What follows are compounds tested on Plasmodium berghei (assay: Screen against P. berghei liver stage (PbLuc), transformed with Luciferase, at 2uM). Conditions: tested at 2 uM.
Type: functional, HepG2

Compared with `CCC(C)NC(=O)CS(=O)(=O)Cc1cc(C)ccc1C` (stereo unspecified), `CN(CCc1cccs1)C(=O)Nc1cccc(S(C)(=O)=O)c1` is higher in INHIBITION: -10.29% for the first, -7.16% for the second.

First: O=C(NCC1CC1)c1ccc(NC(=O)c2ccco2)cc1
Second: O=C(Nc1ccc(Cl)cc1)c1nn(C2CCS(=O)(=O)C2)c2c1CCCC2 (stereo unspecified)
The INHIBITION of the first is higher: 24.44% for the first, 14.16% for the second.

Going from `COc1ccccc1-n1nc(CC(C)C)nc1Cc1nnc(N)s1` to `CCc1nnc(CN(C)Cc2nc(-c3ccccc3Cl)oc2C)o1`, the INHIBITION rises from -28.44% to 15.84%.

Compared with `O=C(Nc1ccccc1)c1nn(C2CCS(=O)(=O)C2)c2c1CCCC2` (stereo unspecified), `O=C(Nc1cccc(Cl)c1)c1nn(C2CCS(=O)(=O)C2)c2c1CCCC2` (stereo unspecified) is lower in INHIBITION: 73.37% for the first, 21.33% for the second.

First: O=C(Nc1cccnc1)c1nn(C2CCS(=O)(=O)C2)c2c1CCCC2 (stereo unspecified)
Second: O=C(Nc1ccc(Cl)cn1)c1nn(C2CCS(=O)(=O)C2)c2c1CCCC2 (stereo unspecified)
The INHIBITION of the first is lower: -0.14% for the first, 66.3% for the second.

Going from `Cc1cccc(NC(=O)c2nn(C3CCS(=O)(=O)C3)c3c2CCCC3)n1` (stereo unspecified) to `Cc1cncc(C2CCCN(C(=O)c3ccc(C)[nH]c3=O)C2)n1` (stereo unspecified), the INHIBITION rises from 9.29% to 17.71%.

Going from `O=C(NCCc1ccccc1Cl)NCC1(O)CCSC1` (stereo unspecified) to `O=C(NCc1ncc(-c2ccccc2)o1)NC1CCC(O)CC1` (stereo unspecified), the INHIBITION rises from -41.73% to 13.58%.

First: COCCN(C/C=C/c1ccccc1)Cc1ncc[nH]1
Second: Cc1cnn(CCNCc2nc(CNC(=O)c3ccccc3)no2)c1
The INHIBITION of the first is lower: -14% for the first, 47.23% for the second.

Compared with `OC(CN1CCN(CC(F)F)CC1)c1ccc(Br)cc1` (stereo unspecified), `CCN1CCN(CC(O)c2ccc(Br)cc2)CC1` (stereo unspecified) is higher in INHIBITION: 15.84% for the first, 63.46% for the second.

First: OC(CN1CCN(CC2CCCCC2)CC1)c1ccccc1 (stereo unspecified)
Second: OC(CN1CCN(CC2CC2)CC1)c1ccc(Br)cc1 (stereo unspecified)
The INHIBITION of the first is lower: 12.55% for the first, 50.32% for the second.

Going from `CCN1CCN(CC(O)c2ccc(F)cc2)CC1` (stereo unspecified) to `NC(=O)CC1CCN(CC(O)c2ccc(Br)cc2)CC1` (stereo unspecified), the INHIBITION falls from -5.15% to -58.06%.

First: Cn1cc(CN2CCCC23CCN(C(=O)c2cccn2C)CC3)cn1
Second: Cc1ccc(C(=O)N2CCN(Cc3ccccc3)CC2)n1C
The INHIBITION of the first is lower: 1.42% for the first, 52.17% for the second.

Going from `CO[C@@H]1CC[C@H]2[C@H]1OCCN2Cc1ccc(F)cc1` to `Cc1nnc(CN2CCOC(c3ccc(Cl)cc3)C2)o1` (stereo unspecified), the INHIBITION rises from 19.53% to 57.75%.

First: Cc1nonc1CN(C)Cc1nc(-c2cccc(F)c2F)oc1C
Second: Cc1nonc1CN(C)Cc1nc(-c2ccccc2Cl)oc1C
The INHIBITION of the first is lower: -25.82% for the first, 51.96% for the second.

Going from `Cc1cc(C2CCC2)nc(NCC(C)(C)N2CCCC2)n1` to `Cc1cncc(C2CCCN(CC3CCC3)C2)n1` (stereo unspecified), the INHIBITION rises from 7.85% to 50.63%.

Going from `CC(C)N1CCO[C@H]2CN(C(=O)c3ccoc3)C[C@H]21` to `CC(C)N1CCO[C@H]2CN(C(=O)c3ccsc3)C[C@H]21`, the INHIBITION rises from -17.23% to 65.32%.

First: O=C(c1ccsc1)N1CCO[C@@H]2CN(Cc3cccs3)C[C@@H]2C1
Second: O=C(c1ccsc1)N1CCO[C@@H]2CN(Cc3nccs3)C[C@@H]2C1
The INHIBITION of the first is higher: 78.93% for the first, 41.28% for the second.

Compared with `Cc1cc(CN2C[C@@H]3CN(C(=O)c4ccsc4)CCO[C@@H]3C2)no1`, `O=C(c1ccsc1)N1CCN2C[C@H](OCc3ccccn3)C[C@H]2C1` is higher in INHIBITION: -89.19% for the first, 53.08% for the second.

Going from `CC(C)N1CCO[C@H]2CN(C(=O)c3ccncc3)C[C@H]21` to `O=C(c1ccnnc1)N1CCN2C[C@H](OCc3ccccn3)C[C@H]2C1`, the INHIBITION rises from 19.96% to 26.94%.

First: c1ncn(Cc2nnc(C3CCN(CC4CC4)CC3)n2C2CC2)n1
Second: c1ccc2oc(N3CCC(c4nncn4C4CC4)CC3)nc2c1
The INHIBITION of the first is higher: 30.96% for the first, 15.02% for the second.

First: Cc1nnc(CN2CCOC(c3ccc(Cl)c(Cl)c3)C2)o1 (stereo unspecified)
Second: Cc1nc(CN2CCOC(c3ccc(Cl)cc3)C2)oc1C (stereo unspecified)
The INHIBITION of the first is higher: 38.67% for the first, 5.28% for the second.

Compared with `c1ccc(O[C@H]2CO[C@@]3(CCN(Cc4ccc5c(c4)OCO5)C3)C2)nc1`, `O=C(c1ccc(F)cc1)N1CCN2C[C@H](OCc3ccccn3)C[C@H]2C1` is lower in INHIBITION: 40.83% for the first, 15.58% for the second.

First: Cc1ccc(CN2CCCC(c3cncc(C)n3)C2)cn1 (stereo unspecified)
Second: Cc1cncc(C2CCCN(Cc3ccncc3)C2)n1 (stereo unspecified)
The INHIBITION of the first is higher: -0.15% for the first, -33.09% for the second.

Compared with `O=C(c1c[nH]c(=O)[nH]c1=O)N1CCCC(c2cnccn2)C1` (stereo unspecified), `Cc1cncc(C2CCCN(C(=O)c3c[nH]c(=O)[nH]c3=O)C2)n1` (stereo unspecified) is higher in INHIBITION: -15.93% for the first, 50.72% for the second.

Compared with `COc1ccc(NC(C)c2ccc(C#N)cc2)cc1N1CCCC1=O` (stereo unspecified), `Cc1ccc(C(=O)N2CCN(Cc3ccc(C#N)cc3)CC2)n1C` is higher in INHIBITION: -50.8% for the first, 28.18% for the second.

Going from `O=C1CC(c2ccc(CO)o2)c2cnn(Cc3ccco3)c2N1` (stereo unspecified) to `Cc1nc(-c2cnn(C)c2)sc1C(=O)NCc1cccc(CN(C)C)c1`, the INHIBITION falls from -1.11% to -6.4%.

First: CN(Cc1nnc2n1CCC2)C(=O)Cc1ccc2c(c1)CCC2
Second: Cc1nnsc1C(=O)N1CC[C@H](c2ccccc2)[C@@H]2[C@H]1CCCCN2C
The INHIBITION of the first is lower: -9.49% for the first, 22.81% for the second.

Compared with `NC(=O)C1CN(C(=O)Nc2ccccc2SC(F)(F)F)CCO1` (stereo unspecified), `Cn1cnnc1C1CCN(c2nc3ccccc3o2)CC1` is higher in INHIBITION: -20.93% for the first, 53.81% for the second.

First: COc1cc(C)c(CN2CCc3nc4ccsc4c(=O)n3CC2)cc1C
Second: COc1ccc(CN2CCN(C(=O)c3ccc(C)n3C)CC2)cc1
The INHIBITION of the first is higher: 36.56% for the first, -10.64% for the second.

First: CN(C)c1cccc(C(=O)Nc2cnn(Cc3ccncc3)c2)c1
Second: CN(C)c1nc(N)nc(CN2CCC(c3ccccc3)CC2)n1
The INHIBITION of the first is lower: -34.79% for the first, 29.6% for the second.

Compared with `COCCC(=O)N1CCC2(COCc3cnc(NCC4CC4)nc32)C1` (stereo unspecified), `Cc1cnc(C(=O)N2CCN3C[C@H](OCc4cccnc4)C[C@H]3C2)cn1` is lower in INHIBITION: -20.77% for the first, -35.38% for the second.

Going from `Cn1cnnc1C1CCCN(c2nc3ccccc3o2)C1` (stereo unspecified) to `CC(C1CC1)N(C(=O)NCCCn1nc2ccccn2c1=O)C1CC1` (stereo unspecified), the INHIBITION falls from 44.25% to 1.07%.

First: O=C(c1ccsc1)N1CCN2C[C@H](OCc3cccnc3)C[C@H]2C1
Second: O=C(c1cscn1)N1CCN2C[C@H](OCc3cccnc3)C[C@H]2C1
The INHIBITION of the first is lower: 16.22% for the first, 50.12% for the second.
